# Laboratory results as given in the supplement of paper PMC12282887.
# ± gives the standard deviation of the averaged measurements.
# Tested on: E. coli BW25113 marRABp lux reporter
# Assay: promoter activity interaction Z-score (Lux/OD deviation from empty-vector control); higher = stronger promoter induction by the compound
# Protocol: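 E. coli BW25113 (wild type or ΔmarA/ΔsoxS/Δrob) carrying pTU175 luxCDABE promoter reporters was grown in LB in 384-well plates at 37°C with each of 94 compounds at 4 two-fold concentrations, in biological duplicates. Luminescence and OD600 were read every 30 min for 12 h and integrated as AUC over 8 h (0-8 h WT, 1-9 h mutants). Lux AUC was divided by OD AUC; the interaction score is the residual of a Huber robust fit of each promoter against the empty-vector control, then Z-transformed per promoter.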
structure (smiles),measurement,setting,value
C[C@H]1c2cccc(O)c2C(=O)C2=C(O)[C@]3(O)C(=O)C(C(N)=O)=C(O)[C@@H](N(C)C)[C@@H]3[C@@H](O)[C@@H]21 [Doxycycline],promoter activity interaction Z-score,"0.064 µg/ml, genetic background: wild type",0.973 ± 0.17
same,promoter activity interaction Z-score,"0.064 µg/ml, genetic background: ΔmarA",2.43 ± 0.098
same,promoter activity interaction Z-score,"0.064 µg/ml, genetic background: Δrob",0.676 ± 0.28
same,promoter activity interaction Z-score,"0.064 µg/ml, genetic background: ΔsoxS",1.01 ± 0.13
same,promoter activity interaction Z-score,"0.13 µg/ml, genetic background: wild type",2.72 ± 0.47
same,promoter activity interaction Z-score,"0.13 µg/ml, genetic background: ΔmarA",4.3 ± 0.47
same,promoter activity interaction Z-score,"0.13 µg/ml, genetic background: Δrob",1.1 ± 0.25
same,promoter activity interaction Z-score,"0.13 µg/ml, genetic background: ΔsoxS",2.28 ± 0.13
same,promoter activity interaction Z-score,"0.26 µg/ml, genetic background: wild type",3.51 ± 0.065
same,promoter activity interaction Z-score,"0.26 µg/ml, genetic background: ΔmarA",2.23 ± 1.1
same,promoter activity interaction Z-score,"0.26 µg/ml, genetic background: Δrob",0.478 ± 0.55
same,promoter activity interaction Z-score,"0.26 µg/ml, genetic background: ΔsoxS",3.1 ± 0.92
same,promoter activity interaction Z-score,"0.51 µg/ml, genetic background: wild type",0.833
NCC[C@H](O)C(=O)N[C@@H]1C[C@H](N)[C@@H](O[C@H]2O[C@H](CN)[C@@H](O)[C@H](O)[C@H]2O)[C@H](O)[C@H]1O[C@H]1O[C@H](CO)[C@@H](O)[C@H](N)[C@H]1O [Amikacin],promoter activity interaction Z-score,"0.07 µg/ml, genetic background: wild type",-0.0461 ± 0.062
same,promoter activity interaction Z-score,"0.07 µg/ml, genetic background: ΔmarA",-0.273 ± 0.075
same,promoter activity interaction Z-score,"0.07 µg/ml, genetic background: Δrob",-0.255 ± 0.1
same,promoter activity interaction Z-score,"0.07 µg/ml, genetic background: ΔsoxS",-0.0126 ± 0.0034
same,promoter activity interaction Z-score,"0.15 µg/ml, genetic background: wild type",-0.123 ± 0.09
same,promoter activity interaction Z-score,"0.15 µg/ml, genetic background: ΔmarA",-0.134 ± 0.044
same,promoter activity interaction Z-score,"0.15 µg/ml, genetic background: Δrob",-0.00793 ± 0.05
same,promoter activity interaction Z-score,"0.15 µg/ml, genetic background: ΔsoxS",-0.13 ± 0.069
same,promoter activity interaction Z-score,"0.29 µg/ml, genetic background: wild type",0.0977 ± 0.14
same,promoter activity interaction Z-score,"0.29 µg/ml, genetic background: ΔmarA",0.566 ± 0.32
same,promoter activity interaction Z-score,"0.29 µg/ml, genetic background: Δrob",0.0547 ± 0.082
same,promoter activity interaction Z-score,"0.29 µg/ml, genetic background: ΔsoxS",0.193 ± 0.079
CCCC(=O)O [Butyrate],promoter activity interaction Z-score,"6.9 µg/ml, genetic background: wild type",-0.205 ± 0.013
same,promoter activity interaction Z-score,"6.9 µg/ml, genetic background: ΔmarA",-0.16 ± 0.12
same,promoter activity interaction Z-score,"6.9 µg/ml, genetic background: Δrob",0.206 ± 0.17
same,promoter activity interaction Z-score,"6.9 µg/ml, genetic background: ΔsoxS",0.201 ± 0.094
same,promoter activity interaction Z-score,"13.8 µg/ml, genetic background: wild type",-0.136 ± 0.0092
same,promoter activity interaction Z-score,"13.8 µg/ml, genetic background: ΔmarA",0.187 ± 0.35
same,promoter activity interaction Z-score,"13.8 µg/ml, genetic background: Δrob",0.0966 ± 0.16
same,promoter activity interaction Z-score,"13.8 µg/ml, genetic background: ΔsoxS",0.00738 ± 0.051
same,promoter activity interaction Z-score,"27.5 µg/ml, genetic background: wild type",-0.429 ± 0.012
same,promoter activity interaction Z-score,"27.5 µg/ml, genetic background: ΔmarA",-0.0336 ± 0.044
same,promoter activity interaction Z-score,"27.5 µg/ml, genetic background: Δrob",0.0375 ± 0.0006
same,promoter activity interaction Z-score,"27.5 µg/ml, genetic background: ΔsoxS",0.0783 ± 0.13
same,promoter activity interaction Z-score,"55 µg/ml, genetic background: wild type",-0.383 ± 0.07
same,promoter activity interaction Z-score,"55 µg/ml, genetic background: ΔmarA",-0.0286 ± 0.24
same,promoter activity interaction Z-score,"55 µg/ml, genetic background: Δrob",0.0661 ± 0.17
same,promoter activity interaction Z-score,"55 µg/ml, genetic background: ΔsoxS",0.114 ± 0.15
